In PubChem BioAssay (Tox21) one finds Potency and outcome data, which are given here for 14 molecules.

The nature of assay [1]: qHTS assay for small molecule agonists of the p53 signaling pathway - cell viability (AID 651633; calls by dose curve; also: nearly all actives have a fitted effect of over 30% in size; also: potency is read from the fitted curve at half-maximal effect). In outline: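 p53RE-bla cells, seeded at 4,000 per well and rested 5 h at 37 C/5% CO2, received compounds in DMSO for 16 h at 37 C. CellTiter-Glo was then added, and luminescence was read after 30 min at room temperature to gauge cytotoxicity.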
The nature of assay [2]: qHTS assay for small molecules that induce genotoxicity in human embryonic kidney cells expressing luciferase-tagged ATAD5 - cell viability (AID 651634; calls by dose curve; also: nearly all actives have a fitted effect of over 25% in size; also: potency is read from the fitted curve at half-maximal effect). In a few lines: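 Seeding of 2,000 HEK293T ATAD5-luciferase cells per well preceded pin-tool compound transfer. Plates sat 15.5 hr at 37C under 5% CO2, then fluorescence was read after 30 min with CellTiter-Fluor.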
A short description of assay [3]: qHTS assay for small molecule disruptors of the mitochondrial membrane potential (AID 720635). Also: potency is read from the fitted curve at half-maximal effect. In a few lines:
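HepG2 cells (2,000/well) attached overnight at 37C, then took compound for 1 hr at 37C, 5% CO2. Mito-MPS dye was added for 30 min; fluorescence was read at 490/535 nm (monomers) and 540/590 nm (aggregates).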

The nature of assay [4]: qHTS assay to test for compound auto fluorescence at 590 nm (red) in HepG2 cells (AID 720674). In a few lines: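 Intrinsic compound fluorescence in the red window (Ex/Em 540/590 nm) is measured in attached HepG2 cells exposed for 1 hr, DMSO vehicle as baseline, benchmarked to Rose Bengal sodium.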
Background: In qHTS, concentration-response curves come from the screen itself.

Assay [5] is described as follows: qHTS assay to test for compound auto fluorescence at 535 nm (green) in HepG2 cells (AID 720675).
Assay [6] can be described thus: qHTS assay to test for compound auto fluorescence at 460 nm (blue) in HEK293 cells (AID 720678). In a few lines:
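HEK293, 2,000 cells/well, 10% dialyzed FBS; attach 4-5 hr 37C; pin compound or DMSO; o/n 37C/5% CO2; fluorescence 405/460 nm; triamterene-equivalent units.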

A short description of assay [7]: qHTS assay to test for compound auto fluorescence at 590 nm (red) in HEK293 cells (AID 720679). In a few lines: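 Intensity at 540nm excitation and 590nm emission is reported as Rose Bengal sodium-equivalent autofluorescence. Measurements followed overnight exposure (37C, 5% CO2) of HEK293 cells, 2,000 per well, to 23 nL compound.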
A short description of assay [8]: qHTS assay to test for compound auto fluorescence at 535 nm (green) in HEK293 cells (AID 720680).
The nature of assay [9]: qHTS assay to test for compound auto fluorescence at 460 nm (blue) in HEK293 cell free culture (AID 720681). In outline: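 Test compounds were pinned into cell-free culture medium (DMEM with 10% FBS) and fluorescence was read directly at Ex/Em 405/460 nm. Signals were expressed as fluorescence equivalents of triamterene, with DMSO vehicle as control.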
Assay [10] is described as follows: qHTS assay to test for compound auto fluorescence at 535 nm (green) in HEK293 cell free culture (AID 720682). In outline: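 Each library compound, or DMSO control, is added by pintool to medium alone, comprising DMEM and 10% FBS. Emission at 535 nm following 485 nm excitation is quantified against fluorescein.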
Assay [11] is described as follows: qHTS assay to test for compound auto fluorescence at 590 nm (red) in HEK293 cell free culture (AID 720683). In a few lines:
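Tox21 10K library compounds were pinned into cell-free DMEM with 10% FBS and fluorescence was read at excitation 540 nm. Activity is expressed as Rose Bengal sodium equivalency.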

Assay [12] in a line: qHTS assay to test for compound auto fluorescence at 590 nm (red) in HepG2 cell free culture (AID 720684). In a few lines: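 Measured in medium alone (MEM containing 10% FBS) following pintool addition of compound; emission at 590 nm with 540 nm excitation, referenced to Rose Bengal sodium.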
Assay [13] can be described thus: qHTS assay to test for compound auto fluorescence at 460 nm (blue) in HepG2 cell free culture (AID 720685). In a few lines: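 Compound (23 nL) or DMSO pinned into cell-free MEM with 10% FBS; blue fluorescence read at 405/460 nm excitation/emission, expressed as auto-fluorescence equivalency to triamterene.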
Assay [14] is described as follows: qHTS assay to test for compound auto fluorescence at 535 nm (green) in HepG2 cell free culture (AID 720686).
Assay [15] is described as follows: qHTS assay to test for compound auto fluorescence at 460 nm (blue) in HepG2 cells (AID 720687). In a few lines:
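Cells (2,000/well in MEM with 10% FBS) attached overnight at 37 C, then were exposed to compound or DMSO for 1 hr at 37 C, 5% CO2. Fluorescence read at Ex/Em 405/460 nm, expressed as triamterene-equivalent signal.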

The target in assay [16] is Glucocorticoid receptor (Homo sapiens) (UniProt P04150). As to the kind of experiment: qHTS assay to identify small molecule antagonists of the glucocorticoid receptor (GR) signaling pathway (AID 720692; active = well fitted inhibition curve with a large enough effect in the signal ratio in the repeat runs, not every such curve was filed as active; the % refers to the signal ratio; also: potency is read from the fitted curve at half-maximal effect). In a few lines:
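Dexamethasone (5 nM final) stimulated a stably integrated GRE-beta-lactamase reporter in HeLa cells during 18 h co-incubation with compounds; signal was quantified as fluorescence intensity of B/G FRET substrate after 2 h.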

Assay [17] is described as follows: qHTS assay for small molecule agonists of the p53 signaling pathway (AID 651631; calls by dose curve; also: nearly all actives have a fitted effect of over 15% in size). In a few lines:
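Beta-lactamase reporter activity under p53 response elements was quantified in HCT-116 cells by FRET fluorescence, following 16 h incubation with test compounds at 37 °C and 2 h substrate development at room temperature.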

Assay [18] in a line: qHTS assay for small molecule disruptors of the mitochondrial membrane potential - cell viability (AID 720634; calls by dose curve;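 also: human HepG2 liver cancer cells; series mostly up to about 83 µM; nearly all actives have a fitted effect of over 20% in size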). In a few lines: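 Measuring cytotoxicity alongside mitochondrial potential, the screen quantified ATP by luminescence in HepG2 cells after 1 hr compound incubation and a 30 min room-temperature CellTiter-Glo step.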
Assay [19] is described as follows: qHTS assay for small molecules that induce genotoxicity in human embryonic kidney cells expressing luciferase-tagged ATAD5 (AID 651632). Also: nearly all actives have a fitted effect of over 15% in size. Also: potency is read from the fitted curve at half-maximal effect. In a few lines:
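Reporter cells (HEK293T) express luciferase-tagged ATAD5, a protein that accumulates after DNA damage. Treat 16 hr at 37C/5% CO2, add Amplite, wait 30 min at RT, and read luminescence.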

The target in assay [20] is Glucocorticoid receptor (Homo sapiens) (UniProt P04150). Put plainly: qHTS assay to identify small molecule agonists of the glucocorticoid receptor (GR) signaling pathway (AID 720691; active = well fitted activation curve with a large enough effect in the signal ratio in the repeat runs, not every such curve was filed as active; the % refers to the signal ratio). In a few lines: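 Reporter read-out: fluorescence intensity following 2 h room-temperature LiveBLAzer B/G FRET substrate loading. Prior step: GR-bla HeLa cells held 4 h, then treated 18 h at 37 C.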

Molecules are shown by their SMILES. Values joined by “and” are separate entries in the source; they are usually repeats but may differ in a detail not shown here. Equal entries are not always repeated. Records with an inconclusive call do not appear. More than one record can exist for a structure, and the calls need not agree. Active and inactive are the calls of the source. Unless noted, calls follow the shape of the dose curve; as a rule, active = well fitted curve in the direction sought with a large enough effect in the repeat runs; inconclusive = weak or mixed curves; inactive = no such curve, though single readings can be large; an effect the other way counts as inactive or inconclusive.

Glucocorticoid receptor (Homo sapiens), sequence (P04150 whole entry, looked up): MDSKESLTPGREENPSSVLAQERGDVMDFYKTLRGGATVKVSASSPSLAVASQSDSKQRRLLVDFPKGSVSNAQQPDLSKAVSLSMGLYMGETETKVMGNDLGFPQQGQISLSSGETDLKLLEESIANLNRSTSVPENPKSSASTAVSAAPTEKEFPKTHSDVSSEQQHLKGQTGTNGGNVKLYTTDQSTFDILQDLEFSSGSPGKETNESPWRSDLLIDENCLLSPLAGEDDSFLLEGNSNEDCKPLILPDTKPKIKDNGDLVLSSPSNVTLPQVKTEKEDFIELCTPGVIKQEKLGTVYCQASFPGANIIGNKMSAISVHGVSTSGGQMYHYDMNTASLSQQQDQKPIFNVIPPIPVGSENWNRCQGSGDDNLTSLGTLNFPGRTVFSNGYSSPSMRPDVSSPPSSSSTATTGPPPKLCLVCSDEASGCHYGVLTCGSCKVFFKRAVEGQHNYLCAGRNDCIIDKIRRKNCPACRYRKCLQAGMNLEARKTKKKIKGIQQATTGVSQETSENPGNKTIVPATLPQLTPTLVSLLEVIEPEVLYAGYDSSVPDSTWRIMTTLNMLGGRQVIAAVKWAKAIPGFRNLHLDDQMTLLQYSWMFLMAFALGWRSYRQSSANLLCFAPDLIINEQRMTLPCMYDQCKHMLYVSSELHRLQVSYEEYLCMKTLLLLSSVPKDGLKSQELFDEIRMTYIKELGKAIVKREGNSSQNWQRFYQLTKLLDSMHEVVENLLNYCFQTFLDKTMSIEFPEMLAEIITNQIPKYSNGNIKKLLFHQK

As for `Cn1cnc2c1c(=O)[nH]c(=O)n2C`, the Potency result in assay [1], in assay [2], in assay [3] and in assay [16] was “inactive” throughout. For the same molecule, the outcome in [4], in assay [5], in assay [6], in assay [7], in assay [8] and in [9] was inactive. For the same molecule, the result in [10], in [11], in [12], in [13], in assay [14] and in assay [15] was inactive.
Regarding `C=C(C)OC(C)=O`, the Potency result in [17], in [1], in assay [2], in assay [3] and in [16] was “inactive” throughout. The molecule was called inactive in [4], in assay [5], in [6], in [7], in assay [8] and in [9]. Moreover, the outcome in [10], in [11], in [12], in assay [13], in assay [14] and in assay [15] was inactive.
As to `CCn1cc(C(=O)O)c(=O)c2ccc(C)nc21`, the Potency result in assay [18] and in assay [3] was “inactive” in each case. In addition, the molecule was called inactive in [4], in [5], in assay [6], in assay [7], in assay [8] and in [9]. For the same molecule, the molecule was classed as inactive in assay [10], in [11], in assay [12], in assay [13], in assay [14] and in assay [15].
`N[C@@H](Cc1c[nH]c2ccccc12)C(=O)O`: the Potency entry in assay [1], in assay [2], in assay [3] and in [16] was “inactive” each time. Also, the molecule was called inactive in assay [4], in assay [5], in [6], in assay [7], in assay [8] and in [9]. Moreover, the result in [10], in assay [11], in [12], in [13], in [14] and in [15] was inactive.
With `CC(=O)/C=C/C1=C(C)CCCC1(C)C`, the Potency result in assay [1], in [2] and in [18] was “inactive” each time. Further, the call in assay [4], in assay [5], in assay [6], in assay [7], in assay [8] and in [9] was inactive. The molecule was called inactive in assay [10], in assay [11], in assay [12], in assay [13], in assay [14] and in assay [15].
For `CC1=C(/C=C/C(C)=C/C=C/C(C)=C/C(=O)O)C(C)(C)CCC1`, the Potency result is “inactive and 68.7 µM (active)” in assay [1]; “inactive and 27.3 µM (active)” in [3]; 54.9 µM (active) in assay [16]. Besides, the Potency entry in assay [2] is “inactive”. In addition, the call in assay [4], in assay [5], in assay [6], in [7], in [8] and in assay [9] was inactive. Besides, the molecule was classed as inactive in [10], in assay [11], in assay [12], in assay [13], in assay [14] and in assay [15].
As to `COc1cc2c(c(OC)c1OC)-c1ccc(OC)c(=O)cc1[C@@H](NC(C)=O)CC2`, the Potency is 266 nM (active) and 48 nM (active) and 54.5 nM (active) in [19]; 335 nM (active) and 9.6 nM (active) and 7.7 nM (active) in assay [2]; 3.35 µM (active) and 1.52 µM (active) and 1.37 µM (active) in assay [3]. Further, the Potency entry in [1], in [18] and in assay [20] was “inactive” throughout. Further, the molecule was classed as inactive in assay [4], in assay [5], in [6], in [7], in [8] and in [9]. The molecule was called inactive in assay [10], in [11], in [12], in assay [13], in assay [14] and in assay [15].
As for `CCCCOCCOCCOC(C)=O`, the Potency entry in assay [17], in [1], in [2], in assay [3] and in assay [16] was “inactive” throughout. Also, the call in assay [4], in [5], in assay [6], in assay [7], in assay [8] and in assay [9] was inactive. For the same molecule, the call in assay [10], in assay [11], in assay [12], in assay [13], in [14] and in assay [15] was inactive.
With `NC(N)=NC(N)=NCCc1ccccc1`, the Potency result in [19], in assay [1], in assay [2], in [18], in [3] and in [16] was “inactive” in each case. Moreover, the molecule was called inactive in assay [4], in [5], in assay [6], in assay [7], in assay [8] and in assay [9]. In addition, the result in [10], in [11], in assay [12], in assay [13], in assay [14] and in [15] was inactive.
`NCCNc1cccc2ccccc12`: the Potency result in assay [19], in [1], in [2], in [18] and in assay [16] was “inactive” each time. The molecule was classed as inactive in assay [4], in [5], in assay [6], in assay [7], in [8] and in assay [9]. Further, the call in [10], in assay [11], in assay [12], in assay [13], in assay [14] and in assay [15] was inactive.
`C[C@]12CC[C@@H]3c4ccc(O)cc4CC[C@H]3[C@@H]1CCC2=O`: the Potency entry in assay [2] is “inactive”. The Potency in assay [3] was 13.3 µM (active) and 6.87 µM (active). In addition, the call in [4], in assay [5], in [6], in assay [7], in assay [8] and in assay [9] was inactive. In addition, the molecule was called inactive in assay [10], in assay [11], in assay [12], in assay [13], in [14] and in assay [15].
For `CCCCOC(=O)CCCCCCCCC(=O)OCCCC`, the Potency entry in [19], in assay [1], in assay [2], in assay [18], in assay [3] and in assay [16] was “inactive” each time. Also, the molecule was called inactive in assay [4], in [5], in assay [6], in [7], in assay [8] and in [9]. For the same molecule, the molecule was called inactive in assay [10], in assay [11], in assay [12], in assay [13], in assay [14] and in [15].
As for `N[C@@H](Cc1c[nH]c2ccc(O)cc12)C(=O)O`, the Potency entry in [19], in assay [1], in assay [2], in assay [20] and in assay [16] was “inactive” in each case. Further, the Potency in [3] was 26.6 µM (active) and 941 nM (active). Moreover, the outcome in [4], in [5], in assay [6], in assay [7], in [8] and in assay [9] was inactive. Further, the molecule was called inactive in assay [10], in [11], in assay [12], in [13], in assay [14] and in assay [15].
With `O=C(O)CN(CC(=O)O)CC(=O)O`, the Potency result in [17], in assay [1], in assay [2], in assay [20] and in [16] was “inactive” throughout. Further, the molecule was called inactive in [4], in [5], in [6], in assay [7], in assay [8] and in assay [9]. Further, the outcome in assay [10], in [11], in [12], in assay [13], in assay [14] and in assay [15] was inactive.
